According to PubChem BioAssay AID488969 (Vanderbilt High Throughput Screening Facility, 2010):
In all, about 110,000 compounds were measured (“z-score”: median about -0.1, highest 2% from about 2 on). For the sample, the highest values were picked, then their nearest neighbours and some compounds at random. Calls of active or inactive are those of the source.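 The calls were made as follows: active = z-score in the third read window above 3 or below -3; inactive = the rest.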

target: Metabotropic glutamate receptor 8 (Rattus norvegicus) (UniProt P70579); assay: rat mGluR8 modulators via GIRK flux, primary screen, cell-based, thallium flux, HTS (AID 488969); settings: HEK293 rat mGluR8, GIRK (G protein-gated inwardly rectifying potassium channel) thallium flux, FluoZin2; at 10 µM; stronger effect = higher value; submaximal glutamate (EC20) added with thallium
Sequence (P70579 whole entry, looked up): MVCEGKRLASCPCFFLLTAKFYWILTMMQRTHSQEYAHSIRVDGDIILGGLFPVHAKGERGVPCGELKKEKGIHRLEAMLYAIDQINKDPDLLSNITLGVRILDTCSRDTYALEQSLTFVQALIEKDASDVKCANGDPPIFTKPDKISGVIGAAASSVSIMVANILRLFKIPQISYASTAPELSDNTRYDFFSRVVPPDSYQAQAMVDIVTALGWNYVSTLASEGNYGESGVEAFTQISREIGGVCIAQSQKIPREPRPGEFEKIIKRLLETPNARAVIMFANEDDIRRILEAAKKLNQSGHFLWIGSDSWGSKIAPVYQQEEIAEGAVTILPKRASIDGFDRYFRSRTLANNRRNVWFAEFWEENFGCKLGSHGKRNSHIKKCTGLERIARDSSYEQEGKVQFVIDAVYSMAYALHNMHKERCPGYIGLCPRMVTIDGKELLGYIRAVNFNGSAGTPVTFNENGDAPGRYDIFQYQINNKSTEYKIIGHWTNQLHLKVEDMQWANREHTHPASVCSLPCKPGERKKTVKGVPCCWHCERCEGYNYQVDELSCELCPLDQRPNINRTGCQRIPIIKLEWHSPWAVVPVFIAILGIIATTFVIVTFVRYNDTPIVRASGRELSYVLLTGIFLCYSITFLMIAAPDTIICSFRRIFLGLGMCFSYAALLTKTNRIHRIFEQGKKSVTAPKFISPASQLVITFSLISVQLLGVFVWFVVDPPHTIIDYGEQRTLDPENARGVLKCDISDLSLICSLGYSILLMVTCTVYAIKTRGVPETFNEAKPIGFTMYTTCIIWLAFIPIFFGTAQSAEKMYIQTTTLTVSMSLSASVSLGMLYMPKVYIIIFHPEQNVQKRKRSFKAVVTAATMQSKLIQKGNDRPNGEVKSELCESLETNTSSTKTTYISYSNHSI

Compared with `O=C1CC(c2ccccc2)CN1S(=O)(=O)c1ccccc1` (stereo not given), `O=CN1CC(=O)N(c2ccccc2)c2c([nH]c3ccccc23)C1` is higher in z-score: 0.00794 for the first, 0.383 for the second.

Going from `O=C(NCCc1csc(-c2cccnc2)n1)c1cccc2ccccc12` to `O=C(Oc1cccc([N+](=O)[O-])c1)c1cc(-c2ccccc2)nc2ccccc12`, the z-score falls from 0.472 to 0.17.

Compared with `CC(C)=C1SC(N2CCCCC2)=NC1=O`, `CCCC(=O)Nc1cc(-c2nnc(OC)c3ccccc23)ccc1N1CCCCC1` is lower in z-score: 1.93 for the first, -0.148 for the second.

Compared with `Cc1nn(CCc2n[nH]c(=S)n2C2CCCCC2)c(C)c1Br`, `COc1ccc(OC)c(NC(=O)C2CCCCC2)c1` is higher in z-score: -0.451 for the first, -0.385 for the second.

Compared with `COc1ccc(-c2csc(NC(=O)CN3C(=O)CCC3=O)n2)cc1OC`, `CCc1cc(C(c2ccc(OC)c(OC)c2)N2CCOCC2)c(NC(=O)c2ccccc2)s1` (stereo not given) is lower in z-score: -0.147 for the first, -0.47 for the second.

Going from `Cc1cc(=O)n2[nH]c(-c3ccccc3Cl)cc2n1` to `CCc1nc(Nc2ccc(OC)c(OC)c2)c2nnn(Cc3ccccc3Cl)c2n1`, the z-score rises from -0.0492 to 0.049.

Going from `Cc1cc([N+](=O)[O-])c2[nH]c(C(=O)N/N=C/c3ccccc3C(=O)O)c(-c3ccccc3)c2c1` to `Cc1c(C(=O)N/N=C/C(C)C)[nH]c2c([N+](=O)[O-])cccc12`, the z-score falls from -0.455 to -0.722.

Compared with `CCC/C=N/NC(=O)c1[nH]c2c([N+](=O)[O-])cccc2c1C`, `CCOc1ccc(C(F)(F)F)cc1NC(=O)c1ccc(OC)c([N+](=O)[O-])c1` is lower in z-score: 2.02 for the first, 0.372 for the second.

Going from `O=C(COc1ccc(Br)cc1CO)Nc1ccccc1F` to `COc1ccccc1NC(=O)COc1ccc(Br)cc1CO`, the z-score rises from -0.0395 to 2.95.

Compared with `O=C(COc1ccc(Br)cc1CO)Nc1ccccc1`, `CCOc1ccc(C(F)(F)F)cc1NC(=O)COc1ccc(C(F)(F)F)cc1[N+](=O)[O-]` is higher in z-score: -0.336 for the first, -0.107 for the second.

First: CCn1c(COc2ccc(C)cc2)nnc1SCc1nc2ccccc2[nH]1
Second: CO/N=C/c1ccc(Sc2ccc(C)cc2)c([N+](=O)[O-])c1
The z-score of the first is higher: -0.0293 for the first, -0.349 for the second.

Compared with `COCCN1C(=O)c2ccccc2C(C(=O)NCC2CCCO2)C1c1c[nH]c2ccccc12` (stereo not given), `O=C(NCc1ccc2c(c1)OCO2)C1CCCN1C(=O)Nc1cccc(F)c1` (stereo not given) is higher in z-score: -0.121 for the first, 0.725 for the second.

Compared with `CC(C)C(=O)Nc1nnc(CCc2nnc(NC(=O)C(C)C)s2)s1`, `COC(=O)Cc1nnc(NC(=O)C(C)C)s1` is lower in z-score: 0.549 for the first, 0.0291 for the second.

`COc1cc(NC(=O)C2CCCO2)c(OC)cc1Cl` (stereo not given) showed a z-score of -0.106.

For `COc1ccccc1NC(=O)COc1ccc(C(F)(F)F)cc1[N+](=O)[O-]`, the z-score was 4.19 (active).
With `COCc1nnc(NC(=O)C(C)C)s1` the z-score was 3.48 (active).
`COc1cc(NC(=O)C(=O)NNC(=O)C2CCCCC2)c(OC)cc1Cl` was tested, and the z-score was 3.98 (active).
